The text below walks through data of PubChem BioAssay (NCATS).

Results filed as inconclusive are left out. Activity calls are given as the source filed them. Calls come from the whole dose curve; as a rule, active = well fitted curve in the direction sought with a large enough effect; inconclusive = small, poorly fitted or top-dose-only effect, or another doubt; inactive = no such curve, though single readings can be large; an effect the other way counts as inactive or inconclusive.

In assay [1] the target is Glutathione peroxidase 1 (Homo sapiens) (UniProt P07203). Description: Primary qHTS Assay for Inhibitors of Recombinant Selenoprotein Glutathione Peroxidase 1 (GPX1) (AID 1845191). For activity, negative = inhibition: % is set by controls: 0 for no effect and ±100 for the full control effect. Note: nearly all actives have a fitted effect of over 65% in size. The procedure, abridged:
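GR-coupled assay: compounds preincubated 30 min at room temperature with GPX1, then reaction started with CHP; final 10 nM GPX1, 1 mM GSH, 0.5 mM CHP, 0.5 mM NADPH, 100 nM GR, 0.01% BSA, pH 7.5 Tris buffer. NADPH fluorescence (340/450 nm) read at 0 and 15 min.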

Assay [2] concerns the target Phospholipid hydroperoxide glutathione peroxidase GPX4 (Homo sapiens) (UniProt P36969). Description: Primary qHTS Assay for Inhibitors of Recombinant Selenoprotein Glutathione Peroxidase 4 (GPX4) (AID 1845192). Note: nearly all actives have a fitted effect of over 65% in size. The procedure, abridged:
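GR-coupled assay: recombinant GPX4 preincubated 30 min with compound at room temperature; final 200 nM GPX4, 1 mM GSH, 0.5 mM cumene hydroperoxide, 0.5 mM NADPH, 100 nM GR, 0.01% BSA, pH 7.5 Tris. NADPH fluorescence (340/450 nm) read at 0 and 15 min.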
In general terms: In qHTS, concentration-response curves come from the screen itself.

Assay [3] deals with Luciferin 4-monooxygenase (Photinus pyralis) (UniProt P08659). Description: Primary firefly luciferase (FLuc) qHTS assay for identification of artifact compounds. (AID 1845220). Note: nearly all actives have a fitted effect of over 60% in size. The procedure, abridged: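 Titrated compounds were incubated 15 min at RT, protected from light, with luciferin and ATP at 10 uM; reaction started with 10 nM FLuc, luminescence imaged at 5 min, and concentration-response fitted by Hill equation.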

The test system of assay [4] is Nanoluciferase (engineered Oplophorus gracilirostris luciferase). Description: Primary Nanoluciferase (NLuc) qHTS assay for identification of artifact compounds. (AID 1845222).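 Note: NLuc secreted into diluted conditioned medium of S16 cells; 0% = DMSO and -100% = no enzyme.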 The procedure, abridged:
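qHTS format, against NLuc in S16 cell-conditioned medium. Nano-Glo substrate 1:100 was added after 15 min at room temperature. Luminescence was taken after a further 5 min.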

Assay [5] is described as follows: Quantitative High-Throughput drug screen in 47 multiple myeloma cell lines against the NCATS MIPE library collection: FR4_PLB cell viability assay (AID 1918924; note: nearly all actives have a fitted effect of over 35% in size; note: potency is the fitted concentration of half-maximal effect). The procedure, abridged:
(§1)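 Inhibition of cell viability is measured here. Each line was plated at 500 cells per well, treated with MIPE 4.0 drugs, kept 48 hours at 37C, then assayed for ATP content by CellTiter-Glo luminescence.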

Assay [6] can be described thus: Quantitative High-Throughput drug screen in 47 multiple myeloma cell lines against the NCATS MIPE library collection: EJM_DSMZ cell viability assay (AID 1918926; note: nearly all actives have a fitted effect of over 30% in size; note: potency is the fitted concentration of half-maximal effect). The procedure, abridged:
(§2)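 CellTiter-Glo luminescence (ATP) after 48 h compound exposure, 37C/5% CO2; 500 cells/well; MIPE 4.0 approved/investigational drugs pinned in; DMSO = 100%, media only = 0% viability.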

The nature of assay [7]: Quantitative High-Throughput drug screen in 47 multiple myeloma cell lines against the NCATS MIPE library collection: AMO1_DSMZ cell viability assay (AID 1918927; note: nearly all actives have a fitted effect of over 30% in size; note: potency is the fitted concentration of half-maximal effect). The procedure, abridged: as §2
Assay [8] in a line: Quantitative High-Throughput drug screen in 47 multiple myeloma cell lines against the NCATS MIPE library collection: Karpas620_DSMZ cell viability assay (AID 1918959). Note: nearly all actives have a fitted effect of over 30% in size. Note: potency is the fitted concentration of half-maximal effect. The procedure, abridged: as §1
Assay [9] can be described thus: Quantitative High-Throughput drug screen in 47 multiple myeloma cell lines against the NCATS MIPE library collection: KHM11_PLB cell viability assay (AID 1918962). Note: nearly all actives have a fitted effect of over 35% in size. Note: potency is the fitted concentration of half-maximal effect. The procedure, abridged: as §1
A short description of assay [10]: Quantitative High-Throughput drug screen in 47 multiple myeloma cell lines against the NCATS MIPE library collection: JIM3_ECACC cell viability assay (AID 1918963; note: nearly all actives have a fitted effect of over 35% in size; note: potency is the fitted concentration of half-maximal effect). The procedure, abridged:
as §1

The target in assay [11] is Metallo-beta-lactamase type 2 (Klebsiella pneumoniae) (UniProt C7C422). Description: qHTS to identify inhibitors of the New Delhi Metallo-beta-lactamase (NDM): assay validation screen against the NCATS LOPAC Collection (AID 1794843). Note: % is set by controls: 0 for no effect and ±100 for the full control effect. The procedure, abridged: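 Absorbance at 485 nm from nitrocefin turnover (50 uM solution added), read at plateau, gives the read-out. Compounds in DMSO were incubated first with 2 nM final NDM-1 in pH 7.0 HEPES buffer containing 1 uM ZnSO4 and 0.01% Tween20.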

Assay [12] can be described thus: Quantitative High-Throughput drug screen in 47 multiple myeloma cell lines against the NCATS MIPE library collection: Delta47_JCRB cell viability assay (AID 1918925; note: nearly all actives have a fitted effect of over 45% in size; note: potency is the fitted concentration of half-maximal effect). The procedure, abridged:
as §2

A short description of assay [13]: Primary fluorescence-based thiol-reactive (MSTI) qHTS assay for identification of artifact compounds. (AID 1845221).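 Note: thiol-reactive compounds lower the probe fluorescence signal; nearly all actives have a fitted effect of over 65% in size.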 The procedure, abridged: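 Reactivity toward the thiol probe MSTI (4 uM) is scored by fluorescence at Ex/Em 525/598 nm after 1 h at room temperature. Acetyl-MSTI and MSTI define the activity scale.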
A short description of assay [14]: Primary redox qHTS assay for identification of artifact compounds. (AID 1845223). The procedure, abridged:
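Amplex Red (25 uM) and HRP (250 mU/mL) in HBSS, with compounds for 15 min, then 250 uM DTT for 30 min, room temperature, dark. Fluorescence 525/598 nm read; normalized to DMSO and 10 uM DA3003; Hill fit.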

A short description of assay [15]: Quantitative High-Throughput drug screen in 47 multiple myeloma cell lines against the NCATS MIPE library collection: ARP1_JJKsccF8 cell viability assay (AID 1918928; note: nearly all actives have a fitted effect of over 40% in size). The procedure, abridged: (§3)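 ATP readout (CellTiter-Glo), 48 h drug incubation, 37 °C/5% CO2, 500 cells per well; normalisation to DMSO (100%) and media-only (0%) controls.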
The nature of assay [16]: Quantitative High-Throughput drug screen in 47 multiple myeloma cell lines against the NCATS MIPE library collection: ARD_JJKsccE7 cell viability assay (AID 1918929). The procedure, abridged: as §2
Assay [17] is described as follows: Quantitative High-Throughput drug screen in 47 multiple myeloma cell lines against the NCATS MIPE library collection: KMM1_JCRB cell viability assay (AID 1918960).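 For viability (% of DMSO): 100% = DMSO-treated cells and 0% = medium-only wells.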 Note: nearly all actives have a fitted effect of over 30% in size. Note: potency is the fitted concentration of half-maximal effect. The procedure, abridged:
as §3

Assay [18] in a line: Quantitative High-Throughput drug screen in 47 multiple myeloma cell lines against the NCATS MIPE library collection: Karpas417_ECACC cell viability assay (AID 1918961). Note: potency is the fitted concentration of half-maximal effect. As to conditions: Karpas417 myeloma viability, CellTiter-Glo ATP luminescence, 48 h; viability (% of DMSO): at 45.8 µM (top of the series) unless noted. The procedure, abridged:
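qHTS of the MIPE 4.0 collection: 500 myeloma cells/well, 48 h drug exposure at 37C in 5% CO2, then CellTiter-Glo for 5 min at room temperature before luminescence reading.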
Background: In ATP-based viability assays light output follows the ATP content of the culture.

Chain of Glutathione peroxidase 1 (Homo sapiens) (P07203 whole entry, looked up): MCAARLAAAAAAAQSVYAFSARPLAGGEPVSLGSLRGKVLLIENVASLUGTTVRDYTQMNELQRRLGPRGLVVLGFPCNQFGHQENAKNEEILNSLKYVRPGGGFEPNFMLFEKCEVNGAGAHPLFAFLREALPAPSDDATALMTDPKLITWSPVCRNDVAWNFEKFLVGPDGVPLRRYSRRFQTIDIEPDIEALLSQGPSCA
Chain of Metallo-beta-lactamase type 2 (Klebsiella pneumoniae) (C7C422 whole entry, looked up): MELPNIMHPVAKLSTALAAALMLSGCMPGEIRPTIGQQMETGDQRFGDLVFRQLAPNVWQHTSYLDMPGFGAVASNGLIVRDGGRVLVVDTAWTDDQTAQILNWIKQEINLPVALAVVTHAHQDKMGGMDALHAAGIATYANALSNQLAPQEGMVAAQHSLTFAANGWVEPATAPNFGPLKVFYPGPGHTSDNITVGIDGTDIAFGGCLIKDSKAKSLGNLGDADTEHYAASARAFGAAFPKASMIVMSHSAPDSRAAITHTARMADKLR
Chain of Phospholipid hydroperoxide glutathione peroxidase GPX4 (Homo sapiens) (P36969 whole entry, looked up): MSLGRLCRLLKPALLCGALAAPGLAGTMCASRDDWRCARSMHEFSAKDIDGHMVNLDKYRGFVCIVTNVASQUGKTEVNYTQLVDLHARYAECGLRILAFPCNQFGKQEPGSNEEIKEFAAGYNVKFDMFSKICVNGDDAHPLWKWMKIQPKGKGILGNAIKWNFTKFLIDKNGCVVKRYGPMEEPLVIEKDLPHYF

For `Cn1cc(-c2ccc3nnc(C(F)(F)c4ccc5ncccc5c4)n3n2)cn1`, the Potency result in assay [1], in assay [2], in [3], in assay [5], in assay [6] and in [8] was “inactive” in each case. The Potency entry in [10] is “inactive”. The call in assay [4] was inactive. Also, the Potency was 13.2 µM (active) in assay [7] and 4.69 µM (active) in assay [9].
On to `O=NN(CCCl)C(=O)NCCCl`, for which the compound was called inactive in [11]. Moreover, the Potency entry in assay [1], in assay [2], in assay [12], in [7], in assay [8] and in [9] was “inactive” each time. Further, the Potency result in assay [10] is “inactive”.
Turning to `COc1nc(-c2ccc3c(c2)OCO3)n(-c2ccc(NC(=O)CSc3ccccc3)cc2)n1`, the Potency entry in assay [1], in assay [2], in [3], in [13], in [5] and in assay [12] was “inactive” each time. Also, the Potency entry in assay [6], in assay [15], in assay [16], in assay [8], in [17] and in assay [18] was “inactive” throughout. The Potency result in assay [9] and in [10] was “inactive” each time. The result in [4] and in [14] was inactive.
With `Cc1n[nH]c(C)c1Cc1sc2c(c1C(=O)N1C[C@H](O)CO1)c(=O)n(C)c(=O)n2CC(C)C`, the Potency result in assay [1], in assay [2], in assay [3], in [5], in assay [12] and in [6] was “inactive” in each case. Besides, the Potency result in assay [15], in assay [16], in [8], in assay [9] and in [10] was “inactive” throughout. In addition, the compound was classed as inactive in [4] and in [14]. Besides, the Potency in assay [17] is 0.0118 µM (active); in assay [18] it was 0.0209 µM (active).
Take `CN(C(=O)c1ccc(F)cc1C(F)(F)F)C1CCN(c2nnc(-c3ccnn3C)c3ccccc23)CC1`: the Potency result in assay [1], in assay [2], in [3] and in assay [13] was “inactive” each time. Also, the result in [4] and in [14] was inactive.
For the compound `NC(N)=NC(=O)c1nc(Cl)c(N)nc1N`, the compound was classed as inactive in assay [11]. Besides, the Potency result in assay [1], in [2], in assay [6], in assay [8] and in assay [10] was “inactive” each time. Also, the Potency is 8.33 µM (active) in assay [12] and 14.8 µM (active) in [7].
For `NCCc1ccc(O)c(O)c1`, the compound was called inactive in assay [11]. For the same compound, the Potency entry in assay [1], in assay [2] and in [9] was “inactive” each time. The Potency in assay [8] was 20.9 µM (active); in assay [10], 18.7 µM (active).
In the case of `Cc1cc(Nc2nc(N[C@@H](C)c3ncc(F)cn3)ncc2Cl)n[nH]1`, the Potency entry in assay [1], in assay [2], in assay [12] and in [17] was “inactive” each time. The compound was classed as inactive in [4] and in assay [14]. Besides, the Potency in [6] is 2.64 µM (active); in assay [10] it was 8.33 µM (active).
Consider `CCCS(=O)(=O)Nc1ccc(F)c(C(=O)c2c[nH]c3ncc(-c4ccc(Cl)cc4)cc23)c1F`, for which the Potency result in assay [1], in [2] and in assay [8] was “inactive” each time. Besides, the compound was classed as inactive in [4] and in assay [14]. Further, the Potency was 23.5 µM (active) in assay [9] and 18.7 µM (active) in assay [10].
Consider `CC[C@H](Nc1ncnc2nc[nH]c12)c1nc2cccc(F)c2c(=O)n1-c1ccccc1`, for which the Potency result in [1], in [2], in assay [7], in [8], in [17] and in [18] was “inactive” throughout. Also, the activity, negative = inhibition in [4] was -6.53% [at 11.6 µM] (inactive). In addition, in [14], the redox activity (% of DA3003) was 6.84% [at 11.5 µM] (inactive). The results for the Potency in assay [5], in assay [9] and in assay [10] were 20.9 µM (active), 4.69 µM (active) and 16.6 µM (active), respectively.
